Here are results for four compounds from PubChem BioAssay (EPA / NIEHS).

“And” between values parts separate entries of the source, which are not always exact repeats. Identical values can stand only once. Some structures have more than one record in an assay (separate samples or runs), and their calls can disagree. The source made the active and inactive calls. How the source made its calls: active means hit-call score of the fitted dose curve at least 0.9, where 1 is the maximum; inactive means score below 0.9.

Read-out in assay [1]: Tissue Factor, F3 (gene 2152)
The experiment in a line: BSK_CASM3C_TissueFactor: BioMAP Diversity Plus: CASM3C Assay for Tissue Factor Biomarker Activity (AID 2283052).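 Further: cell surface tissue factor protein level read by ELISA.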 The following applies: primary human coronary artery smooth muscle cells; actives raise or lower the signal.

Read-out in assay [2]: Interferon-gamma inducible Protein 10 (IP10), CXCL10 (gene 3627)
The experiment in a line: BSK_hDFCGF_IP10: BioMAP Diversity Plus: hDFCGF Assay for Interferon-gamma inducible Protein 10 (IP10) Biomarker Activity (AID 2283053). To be noted: primary human foreskin fibroblasts; actives raise or lower the signal. Summed up: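 IP-10 levels, quantified by ELISA, are taken from human foreskin fibroblast cultures 24 h after chemical treatment, with DMSO serving as negative control and baseline for bidirectional analysis.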

Read-out in assay [3]: Urokinase-type plasminogen activator receptor (uPAR), PLAUR (gene 5329)
The experiment in a line: BSK_CASM3C_uPAR: BioMAP Diversity Plus: CASM3C Assay for Urokinase-type plasminogen activator receptor (uPAR) Biomarker Activity (AID 2283054).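 Further: cell-surface uPAR protein level quantified by ELISA.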 To be noted: primary human coronary artery smooth muscle cells; actives raise or lower the signal.

Read-out in assay [4]: Vascular cell adhesion molecule 1 (VCAM1), VCAM1 (gene 7412)
The assay is described as follows: BSK_CASM3C_VCAM1: BioMAP Diversity Plus: CASM3C Assay for Vascular cell adhesion molecule 1 (VCAM1) Biomarker Activity (AID 2283055).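 Further: VCAM-1 protein level quantified by ELISA on the cells.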 The following applies: primary human coronary artery smooth muscle cells; actives raise or lower the signal.

Read-out in assay [5]: Collagen III, COL3A1 (gene 1281)
The experiment in a line: BSK_hDFCGF_CollagenIII: BioMAP Diversity Plus: hDFCGF Assay for Collagen III Biomarker Activity (AID 2283056). To be noted: primary human foreskin fibroblasts; actives raise or lower the signal. In outline:
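Human foreskin fibroblast primary cultures sampled 24 h after dosing; Collagen III quantified by ELISA. Signal fitted bidirectionally against DMSO baseline.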

Read-out in assay [6]: Epidermal growth factor receptor (EGFR), EGFR (gene 1956)
The assay is described as follows: BSK_hDFCGF_EGFR: BioMAP Diversity Plus: hDFCGF Assay for Epidermal growth factor receptor (EGFR) Biomarker Activity (AID 2283057). The following applies: primary human foreskin fibroblasts; actives raise or lower the signal. In outline:
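Measured by ELISA: EGFR levels on primary human foreskin fibroblasts 24 h after chemical treatment, analysed relative to DMSO with bidirectional fitting.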

Read-out in assay [7]: Interleukin-8 (IL8), CXCL8 (gene 3576)
The assay is described as follows: BSK_hDFCGF_IL8: BioMAP Diversity Plus: hDFCGF Assay for Interleukin-8 (IL8) Biomarker Activity (AID 2283058). The following applies: primary human foreskin fibroblasts; actives raise or lower the signal. In outline:
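Primary human foreskin fibroblasts (hDFCGF system) dosed with chemical; IL-8 measured by ELISA 24 hours later. Bidirectional curve fitting relative to DMSO baseline; cytotoxicity tracked in parallel cultures by SRB total protein staining.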

The nature of assay [8]: BSK_hDFCGF_Proliferation: Cell Proliferation Assessment in the BioMAP Diversity Plus: hDFCGF Assay (AID 2283059).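 Further: curves fitted for both rise and fall of signal versus DMSO baseline.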 To be noted: primary human foreskin fibroblasts. Summed up: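 Sub-confluent human foreskin fibroblast cultures receive test chemical […]. Relative cell number is quantified by sulforhodamine B staining (0.1%, after 10% TCA fixation) at 560 nm, with bidirectional fitting referenced to DMSO.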

Read-out in assay [9]: Macrophage colony-stimulating factor (MCSF), CSF1 (gene 1435)
The assay is described as follows: BSK_hDFCGF_MCSF: BioMAP Diversity Plus: hDFCGF Assay for Macrophage colony-stimulating factor (MCSF) Biomarker Activity (AID 2283060). To be noted: primary human foreskin fibroblasts; actives raise or lower the signal. In outline:
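Human foreskin fibroblast primary cultures; M-CSF measured by ELISA 24 hours after chemical dosing. Bidirectional fitting relative to DMSO, with overt cytotoxicity tracked by parallel SRB total-protein staining (0.1% SRB, 10% TCA fixation, 560 nm).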

Assay [10] is described as follows: BSK_hDFCGF_SRB: Viability Assessment in the BioMAP Diversity Plus: hDFCGF Assay (AID 2283061).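 Further: cells exposed to compound for 24 h before the read.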 The following applies: primary human foreskin fibroblasts. In outline:
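Human foreskin fibroblasts in 96-well plates were treated 24 h. Total protein was measured by 0.1% SRB staining after 10% TCA fixation, read at 560 nm. Data were fitted bidirectionally against DMSO.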

Read-out in assay [11]: Monokine induced gamma interferon (MIG), CXCL9 (gene 4283)
The assay is described as follows: BSK_hDFCGF_MIG: BioMAP Diversity Plus: hDFCGF Assay for Monokine induced gamma interferon (MIG) Biomarker Activity (AID 2283063). The following applies: primary human foreskin fibroblasts; actives raise or lower the signal. In outline:
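MIG/CXCL9 measured by ELISA 24 h after dosing primary human skin fibroblasts. Activity fitted in both directions against DMSO controls. Cytotoxicity was checked in parallel cultures by SRB staining read at 560 nm.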

Read-out in assay [12]: Vascular cell adhesion molecule 1 (VCAM1), VCAM1 (gene 7412)
The assay is described as follows: BSK_hDFCGF_VCAM1: BioMAP Diversity Plus: hDFCGF Assay for Vascular cell adhesion molecule 1 (VCAM1) Biomarker Activity (AID 2283065).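 On AC50: VCAM-1 protein level quantified by ELISA after 24 h chemical exposure.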 To be noted: primary human foreskin fibroblasts; actives raise or lower the signal. Summed up:
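Human foreskin fibroblast primary cells dosed with chemical, VCAM-1 measured by ELISA at 24 h. Bidirectional curve fitting relative to DMSO as negative control/baseline.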

Read-out in assay [13]: Plasminogen activator inhibitor-1 (PAI1), SERPINE1 (gene 5054)
The experiment in a line: BSK_hDFCGF_PAI1: BioMAP Diversity Plus: hDFCGF Assay for Plasminogen activator inhibitor-1 (PAI1) Biomarker Activity (AID 2283066). To be noted: primary human foreskin fibroblasts; actives raise or lower the signal. In outline: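 PAI-1 levels, determined by ELISA, served as the endpoint in human foreskin fibroblast cultures exposed to compound for 24 h, with DMSO as baseline.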

Read-out in assay [14]: Intercellular Adhesion Molecule 1 (ICAM1), ICAM1 (gene 3383)
The assay is described as follows: BSK_KF3CT_ICAM1: BioMAP Diversity Plus: KF3CT Assay for Intercellular Adhesion Molecule 1 (ICAM1) Biomarker Activity (AID 2283067). The following applies: primary human keratinocytes with fibroblasts; actives raise or lower the signal. Summed up:
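Human keratinocyte–foreskin fibroblast co-culture was treated for 24 h. Cell-surface ICAM-1 was quantified by ELISA, fitted bidirectionally relative to DMSO. Cytotoxicity was checked in parallel cultures by SRB total-protein staining.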

Read-out in assay [15]: Interferon-gamma inducible Protein 10 (IP10), CXCL10 (gene 3627)
The experiment in a line: BSK_KF3CT_IP10: BioMAP Diversity Plus: KF3CT Assay for Interferon-gamma inducible Protein 10 (IP10) Biomarker Activity (AID 2283068). To be noted: primary human keratinocytes with fibroblasts; actives raise or lower the signal. In outline: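 ELISA read-out of IP-10 after 24 h chemical dosing of human skin primary co-culture (keratinocytes, foreskin fibroblasts). Gain or loss of signal relative to DMSO, bidirectional curve fit.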

Assay [16] is described as follows: BSK_KF3CT_SRB: Viability Assessment in the BioMAP Diversity Plus: KF3CT Assay (AID 2283069).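 Further: total protein by sulforhodamine B staining as a cytotoxicity measure; read 24 h after compound addition; fitted for both signal gain and loss against DMSO baseline.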 The following applies: primary human keratinocytes with fibroblasts. Summed up: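 Human keratinocyte and foreskin fibroblast co-culture exposed to chemical for 24 h. Total protein measured in parallel cultures by 0.1% sulforhodamine B staining after 10% TCA fixation, read at 560 nm; bidirectional fit relative to DMSO.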

Read-out in assay [17]: Interleukin-1 alpha (IL1a), IL1A (gene 3552)
The experiment in a line: BSK_KF3CT_IL1a: BioMAP Diversity Plus: KF3CT Assay for Interleukin-1 alpha (IL1a) Biomarker Activity (AID 2283070). To be noted: primary human keratinocytes with fibroblasts; actives raise or lower the signal. Summed up: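 Primary human keratinocyte plus foreskin fibroblast co-culture, dosed and measured at 24 h in 96-well plates. IL-1a level quantified by ELISA; bidirectional fit relative to DMSO.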

Read-out in assay [18]: TIMP metallopeptidase inhibitor 2 (TIMP2), TIMP2 (gene 7077)
The experiment in a line: BSK_KF3CT_TIMP2: BioMAP Diversity Plus: KF3CT Assay for TIMP metallopeptidase inhibitor 2 (TIMP2) Biomarker Activity (AID 2283071). The following applies: primary human keratinocytes with fibroblasts; actives raise or lower the signal. Summed up: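 Keratinocyte–fibroblast co-culture, 24 h exposure; TIMP-2 ELISA, DMSO-normalised bidirectional fit. Parallel SRB (0.1%, TCA-fixed, 560 nm) total-protein staining gauges cytotoxicity.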

Read-out in assay [19]: TIMP metallopeptidase inhibitor 1 (TIMP1), TIMP1 (gene 7076)
The assay is described as follows: BSK_hDFCGF_TIMP1: BioMAP Diversity Plus: hDFCGF Assay for TIMP metallopeptidase inhibitor 1 (TIMP1) Biomarker Activity (AID 2283062). The following applies: primary human foreskin fibroblasts; actives raise or lower the signal. In outline: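 Human foreskin fibroblast primary cultures dosed for 24 h; secreted/surface TIMP-1 quantified by ELISA. Bidirectional curve fitting against DMSO baseline; cytotoxicity tracked in parallel cultures by SRB total-protein staining.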

Read-out in assay [20]: Matrix Metallopeptidase 1 (MMP1), MMP1 (gene 4312)
The experiment in a line: BSK_hDFCGF_MMP1: BioMAP Diversity Plus: hDFCGF Assay for Matrix Metallopeptidase 1 (MMP1) Biomarker Activity (AID 2283064). The following applies: primary human foreskin fibroblasts; actives raise or lower the signal. Summed up: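 Primary human foreskin fibroblasts exposed to chemicals for 24 h; MMP1 measured by ELISA. Cytotoxicity tracked by SRB staining in parallel cultures; bidirectional fit relative to DMSO.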

In the case of `C[C@@H]1C[C@H]2[C@@H]3CCC4=CC(=O)C=C[C@]4(C)[C@@]3(F)[C@@H](O)C[C@]2(C)[C@@]1(O)C(=O)COP(=O)(O)O`, the AC50 in assay [1] was 122 nM (active) and 674 nM (active); in assay [2], 696 nM (active) and 895 nM (active); in [4], 0.1 µM (active); in [8] it was 30.3 µM (active); in assay [9], 615 nM (active) and 730 nM (active); in assay [10], 3.28 µM (active). Besides, the AC50 in assay [12] was 8.68 µM (active). In addition, the outcome in [1], in assay [2], in assay [3], in assay [4], in assay [5] and in assay [6] was inactive. In addition, the outcome in assay [7], in assay [8], in assay [9], in assay [10], in assay [11] and in assay [12] was inactive. In addition, the result in assay [13], in assay [14], in assay [15], in [16], in assay [17] and in [18] was inactive.
`CC[C@H](c1ccc(O)cc1)[C@@H](CC)c1ccc(O)cc1`: the outcome in assay [1], in assay [3], in assay [6] and in [19] was inactive. The AC50 was 24.1 µM (active) in assay [2]; 27.4 µM (active) in assay [4]; 15.1 µM (active) in assay [5]; 37.8 µM (active) in [7]; 18.8 µM (active) in assay [8]; 29.7 µM (active) in assay [9]. For the same compound, the AC50 in assay [10] was 30.4 µM (active); in assay [11], 30.6 µM (active); in [20], 31.2 µM (active); in assay [13], 25 µM (active); in assay [14] it was 32.9 µM (active); in assay [15] it was 26.5 µM (active). In addition, the AC50 was 32.5 µM (active) in assay [16], 32 µM (active) in [17] and 31.6 µM (active) in assay [18].
Turning to `CCCCCCCC(=O)O`, the result in assay [1], in [2], in assay [3], in assay [4], in [5] and in assay [6] was inactive. The outcome in [7], in assay [8], in assay [9], in assay [10], in assay [19] and in assay [11] was inactive. For the same compound, the result in assay [20], in assay [12], in [13], in assay [14], in [15] and in assay [16] was inactive. The result in assay [17] and in assay [18] was inactive.
Turning to `CN(C)C=O`, the result in assay [1], in assay [2], in [3], in assay [4], in assay [5] and in assay [6] was inactive. In addition, the result in assay [7], in assay [8], in assay [9], in assay [10], in assay [19] and in [11] was inactive. Further, the outcome in [12], in [13], in assay [14], in assay [15], in assay [16] and in assay [17] was inactive. Also, in [18], the result was inactive.
